Assay outcomes from PubChem BioAssay.
Sampled rows, rich in hits. Any-hit rate of the full collection: about 7.4%.
Rab9 prom act – activates the Rab9 promoter; Huh7 Rab9 promoter-luciferase reporter, luminescence, 24 h; Potency, µM (top dose mostly 9.22 µM), for the others: at the top dose activation, negative = inhibition, hits mostly activators; hit rate 2.8% among 320,000; AID 485297; note: % of control where 0% means no effect; nearly all actives have a fitted effect of over 60% in size
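Stable Rab9-luc Huh7, 1500 cells/well, 2 h settle; cmpd in DMSO, 24 h, 37 °C/5% CO2; luciferase reagent 10 min RT; luminescence.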
SMN2 splice enh – enhancers of SMN2 splice variant expression; HEK293 SMN2-luciferase splicing reporter, luminescence, 30-36 h; Potency, µM (top dose mostly 46.1 µM), inactives show top-dose activity change, positive = activation, actives largely listed as activators; hit rate 2.8% among 210,000; note: % of control where 0% means no effect; nearly all actives have a fitted effect of over 55% in size
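qHTS luciferase splicing reporter: luminescence rises when SMN2 exon 7 is included in transfected HEK293 cells. Compound exposure lasted 30-36 h at 37C, with 4.5 mM final sodium butyrate as control, followed by a ONE-Glo read.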
ELG1 genotoxic – induces genotoxicity in HEK293T cells with luciferase-tagged ELG1; hit rate 1.3% among 330,000; Potency, µM (top dose mostly 46 µM), for inactives: at the highest dose activity change, positive = activation, usual class: activators; HEK293T ELG1-luciferase reporter, luminescence, 16 h; note: % of control where 0% means no effect; nearly all actives have a fitted effect of over 60% in size
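Cells (2,000/well) expressing the ELG1-luciferase fusion are dosed by pin tool and kept 16 hr at 37 °C, 5% CO2. Signal comes from ONE-Glo luciferase reagent after 30 min at room temperature.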
FLuc counter – firefly luciferase modulation, counter-screen for miR-21 project; purified FLuc, Km substrates, luminescence inhibition; Potency, µM (highest dose often 57.5 µM), for inactives: at the top dose activity change, negative = inhibition, usual class: inhibitors; hit rate 6.9% among 360,000; AID 588342;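 note: plate controls were vehicle for no effect and reference inhibitor for full effect; nearly all actives have a fitted effect of over 55% in size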
Target sequence (P08659 whole entry, looked up): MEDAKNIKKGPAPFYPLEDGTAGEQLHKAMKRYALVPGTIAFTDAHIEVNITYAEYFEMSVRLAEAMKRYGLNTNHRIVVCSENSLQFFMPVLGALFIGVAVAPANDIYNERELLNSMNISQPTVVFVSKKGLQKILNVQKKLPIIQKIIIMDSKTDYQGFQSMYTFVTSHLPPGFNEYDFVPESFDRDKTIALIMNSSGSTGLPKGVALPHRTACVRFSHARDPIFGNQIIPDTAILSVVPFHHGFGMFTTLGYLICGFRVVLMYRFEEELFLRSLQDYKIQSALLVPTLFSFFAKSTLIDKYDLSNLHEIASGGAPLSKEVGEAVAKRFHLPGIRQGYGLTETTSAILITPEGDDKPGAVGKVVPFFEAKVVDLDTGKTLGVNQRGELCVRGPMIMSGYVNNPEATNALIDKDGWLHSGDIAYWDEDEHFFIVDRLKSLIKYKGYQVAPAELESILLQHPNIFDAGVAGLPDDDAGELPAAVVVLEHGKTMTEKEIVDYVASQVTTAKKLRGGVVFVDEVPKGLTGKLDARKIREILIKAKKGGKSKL
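Biochemical qHTS of compounds, final roughly 60 µM downward over six points, against 10 nM purified firefly luciferase using Km concentrations of substrates (10 uM D-luciferin, 10 uM ATP) in Tris acetate pH 7.5 buffer; luminescence output.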
NPC1 promoter act – activators of NPC1 promoter. Huh7 NPC1 promoter luciferase reporter, 24 h. hit rate 2.4% among 320,000. Potency, µM (doses to about 9.22 µM), without a hit: at the top dose activation, most hits filed as activators. AID 485313; note: % of control where 0% means no effect; nearly all actives have a fitted effect of over 60% in size
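Luminescence from an NPC1 promoter-driven luciferase reporter in stably transfected Huh7 cells was measured after 24 h compound treatment at 37 °C, followed by 10 min ambient incubation with luciferase detection reagent.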
An asterisk follows results filed as active; ? = inconclusive; / = no result shown; [ ] = dose if it differs, or a comment. Calls come from the whole dose curve; as a rule, active = well fitted curve in the direction sought with a large enough effect; inconclusive = small, poorly fitted or top-dose-only effect, or another doubt; inactive = no such curve, though single readings can be large; an effect the other way counts as inactive or inconclusive. Potency is the fitted concentration of half-maximal effect.

SMILES	Rab9 prom act	SMN2 splice enh	ELG1 genotoxic	FLuc counter	NPC1 promoter act
CCn1cnc2cc(NCc3ccc(Br)cc3)ccc21	0.708µM*	/	?	13.5µM*	3.55µM*
COc1cc(/C=N/N=C(/N)c2nonc2N)cc(Br)c1OCc1ccccc1C	-5.6%	-23.2%	2.2%	-1.5%	1.0%
CCC(Cc1ccccc1)NC(=O)c1ccc2nc(N3CCC(C)CC3)sc2c1 (stereo unspecified)	/	-11.0%	/	12µM*	/
COc1ccc(Nc2ccc(Nc3ccc(OC)cc3)nn2)cc1	?	/	0.4%	-0.4%	-1.2%
Cc1cc(C)nc(Nc2n[nH]c(COc3ccccc3)n2)n1	?	-13.9%	0.3%	2.8%	?
Cc1ccccc1Nc1c(-c2cc(Br)ccc2F)nc2ccccn12	/	8.2%	/	-5.0%	/
CCC(=O)Nc1cccc(-c2nnc(SCC(=O)NCc3ccco3)n2C)c1	-1.8%	2.0%	-0.5%	-2.1%	-2.3%
COc1ccc(N2CCN(C(=O)Cn3cnc4nc5c(cc4c3=O)CCCC5)CC2)cc1	/	/	/	3.7%	/
Cc1ccc(-c2nnc(-c3cccs3)o2)cc1	1.58µM*	12.6µM*	5.17µM*	6.75µM*	3.55µM*
O=C(Cc1c(Cl)cccc1Cl)OCc1ccccn1	25.3%	/	23.1µM*	?	25.1%
CN1C(=O)N(S(=O)(=O)c2ccc(F)c(F)c2F)C(=O)C1(C)C	0.0%	-0.8%	-2.0%	1.4%	-0.8%
COCCOCCn1c(/C=C/c2ccccc2)nc2ccccc21	1.41µM*	12.6µM*	?	1.69µM*	1.41µM*
COc1cccc(/C=N/NC(=O)c2cnccn2)c1	10.7%	17.0%	14.4%	12µM*	15.6%
CC1CCc2sc(C(=O)N/N=C/c3ccc(O)cc3)cc2C1 (stereo unspecified)	-1.0%	/	15.3%	2.13µM*	0.4%
O=[N+]([O-])c1ccccc1S(=O)(=O)N1CCN(S(=O)(=O)c2ccc3c(c2)OCCO3)CC1	/	/	-1.6%	/	/
Oc1ccc(/C=N/Nc2ccccc2)cc1	10.8%	-5.9%	9.1%	-16.0%	-0.9%
COc1cccc(-c2nnc(NC(=O)c3cccc(F)c3)o2)c1	1.2%	/	?	16.9µM*	0.3%
CCOc1ccc(/C=C2\SC(=S)N(CCC(=O)O)C2=O)cc1	-30.9%	/	0.1%	1.69µM*	-10.6%
CC(=O)Oc1cccc(/C=C2\C=C(c3ccc(C)cc3)OC2=O)c1	-0.9%	-3.0%	-4.2%	2.69µM*	-2.2%
CNc1oc(/C=C/c2cc(OC)c(OC)c(OC)c2)nc1C#N	/	14.2%	/	-0.6%	/
O=C(CN1C(=O)COc2ccccc2C1=O)c1ccc2c(c1)OCCO2	-3.2%	/	5.4%	6.75µM*	-4.0%
O=C(N/N=C/c1ccc2c(c1)OCO2)c1cc(-c2ccncc2)nc2ccccc12	-22.5%	-26.3%	4.4%	12µM*	-18.5%
c1ccc2nc(-c3ccncc3)ccc2c1	?	19.7%	?	?	?
Cc1ccccc1OCC(=O)N/N=C/c1sc(=O)n(Cc2cccc(C(=O)O)c2)c1Cl	-0.4%	/	-1.3%	-10.1%	-3.1%
O=C(Nc1cnc2ccccn2c1=O)c1ccc(Cl)cc1Cl	0.282µM*	1.58µM*	?	1.69µM*	0.316µM*
SMILES	Rab9 prom act	SMN2 splice enh	ELG1 genotoxic	FLuc counter	NPC1 promoter act
Cc1nc(-c2ccc(C)c(N3CCN(C(=O)Nc4ccccc4C(F)(F)F)CC3)c2)no1	/	/	/	3.3%	/
CCCCC(=O)NC(=S)Nc1cccc(C(=O)O)c1	20.5%	/	9.1%	23.9µM*	27.7%
COc1ccc(CCNC(=O)c2coc(=O)c(Br)c2)cc1	8.9%	/	18.3µM*	0.2%	8.7%
O=C(NC1CCCCC1)[C@H](O)[C@@H](O)C(=O)NC1CCCCC1	-5.5%	8.1%	0.6%	6.6%	-0.6%
C(=N/N1CCN(c2ccccc2)CC1)/c1ccncc1	-7.7%	/	-2.1%	-23.4%	-1.2%
O=C(COn1nnc2ccccc21)NCC1CCCCC1	19.3%	20.2%	12.6µM*	16.9µM*	18.3%
CC(C)c1ccc(NC(=O)COc2ccc(F)cc2C(=O)c2cnn(-c3ccccc3)c2)cc1	?	?	16.0%	9.53µM*	0.3%
O=C(c1ccco1)N1CCN(c2nc3ccsc3c(=O)s2)CC1	17.6%	23.3%	16.4%	-16.9%	0.8%
c1coc(-c2nc3ccccc3nc2-c2ccco2)c1	9.9%	-12.7%	1.5%	?	18.1%
